Sampled rows, rich in hits. Any-hit rate of the full collection: about 19%.
DT40 TDP1 CPT = qHTS for Inhibitors of human tyrosyl-DNA phosphodiesterase 1 (TDP1): qHTS in cells in presence of CPT; chicken DT40 Tdp1-/-;hTDP1 cells + 20 nM CPT, ATP luminescence, 48 h; Potency, µM (series often up to 46.2 µM), for inactives: at the top dose activity change, negative = growth inhibition, hits mostly inhibitors; actives 12% (n = 420,000); note: potency is the fitted concentration of half-maximal effect; nearly all actives have a fitted effect of over 55% in size
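Cell growth measured by CellTiter-Glo luminescence after a minimum 48 h, 37 C compound exposure with 20 nM CPT in Tdp1-knockout DT40 cells stably expressing hTDP1, seeded 400/well; qHTS titration format.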
HT1080 IDH1KD tx = qHTS for induction of synthetic lethality in tumor cells producing 2HG: qHTS for the HT-1080-IDH1KD cell line | HT-1080 IDH1 knockdown viability, ATP luminescence, 48 h | AID 686971, 2013 | Potency, µM (highest dose often 46.1 µM), for the others: at the highest dose activity, negative = toxicity, actives largely listed as cytotoxic | actives 2% (n = 360,000);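 note: potency is the fitted concentration of half-maximal effect; 0% = DMSO wells and -100% = cell-free medium wells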
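CellTiter-Glo luminescence after 48 h compound exposure at 37 degrees C of IDH1-knockdown HT-1080 cells in 5% FBS RPMI. %Activity scaled between DMSO wells and cell-free media wells, with curves fitted and assigned curve classes.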
HT1080-NT tox = qHTS for induction of synthetic lethality in tumor cells producing 2HG: qHTS for the HT-1080-NT fibrosarcoma cell line; HT-1080-NT fibrosarcoma viability, CellTiter-Glo ATP luminescence, 48 h; Potency, µM (highest dose often 46.1 µM), inactives show at the top dose activity, negative = less viability, most hits filed as cytotoxic; actives 1.6% (n = 360,000); AID 686970, 2013;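 note: NT is the 2HG producing partner of a matched IDH1 knockdown line; potency is the fitted concentration of half-maximal effect; 0% = DMSO-treated cells and -100% = media-only wells without cells; nearly all actives have a fitted effect of over 55% in size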
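Viability of the 2HG-overproducing fibrosarcoma line after 48 hours of compound exposure at 37 degrees C was determined by luminescence with CellTiter-Glo, and concentration-effect curves were then fitted and categorized.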
ELG1 repair inh = qHTS screen for small molecules that inhibit ELG1-dependent DNA repair in human embryonic kidney (HEK293T) cells expressing luciferase-tagged ELG1 | Potency, µM (series often up to 46.1 µM), for inactives: at the top dose activity change, negative = inhibition, hits mostly inhibitors | HEK293T ELG1-luciferase reporter, luminescence, 16 h; DNA damage induced by 5-fluorouridine | actives 2.3% (n = 330,000); note: potency is the fitted concentration of half-maximal effect; nearly all actives have a fitted effect of over 55% in size
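Quantitative HTS, concentration-response format. 2,000 cells/well co-treated with 5-fluorouridine and compound, 16 hr in 5% CO2 at 37 °C; ONE-Glo luminescence read after 30 min.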
IL1B secr inh = qHTS for Inhibitors of Inflammasome Signaling: IL-1-beta AlphaLISA Primary Screen; THP-1 LPS/ATP IL-1B secretion, AlphaLISA, 16 h; active compounds read low; activity change, % at 57.5 µM; actives 4.7% (n = 360,000); in the data active = activity change below about -50%; inconclusive = mostly about -30% to -49%
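THP-1 cells pretreated 1 hr with compounds (up to 57.5 uM final), then stimulated with LPS (250 ng/mL final) plus ATP (1.25 mM final); secreted IL-1B measured by AlphaLISA after 16 hr, decreased signal indicating inhibition.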
DT40 TDP1 no CPT = qHTS for Inhibitors of human tyrosyl-DNA phosphodiesterase 1 (TDP1): qHTS in cells in absence of CPT. actives 15% (n = 420,000). DT40 Tdp1-/- hTDP1 cells, no CPT, ATP luminescence, 48 h. Potency, µM (highest dose often 46.2 µM), inactives show at the highest dose activity change, negative = growth inhibition, hits mostly inhibitors; note: potency is the fitted concentration of half-maximal effect; nearly all actives have a fitted effect of over 55% in size
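Seeded 400 DT40-hTDP1 cells/well (vehicle DMSO, no 20 nM CPT); pinned compounds; ≥48 hr at 37 °C; CellTiter-Glo luminescence as viability measure.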
Numbers without * were called inactive; u = inconclusive; x = not tested or not shown. Unless noted, calls come from the whole dose curve; as a rule, active = well fitted curve in the direction sought with a large enough effect; inconclusive = small, poorly fitted or top-dose-only effect, or another doubt; inactive = no such curve, though single readings can be large; an effect the other way counts as inactive or inconclusive. Unless noted, % is set by controls: 0 for no effect and ±100 for the full control effect.

SMILES | DT40 TDP1 CPT | HT1080 IDH1KD tx | HT1080-NT tox | ELG1 repair inh | IL1B secr inh | DT40 TDP1 no CPT
Cc1[nH]nc(-c2ccc(O)cc2O)c1-c1ccc(Cl)cc1 | u | -29.4% | 1.1% | -12.7% | u | u
COc1ccc(-c2nnc(SCc3nc4ccccc4s3)n2C(C)C)cc1 | u | -17.6% | -18.2% | u | -10.9 | 20.6µM*
CC(C)C[C@H]1CNC(=S)N1CC1CCCN1C[C@H](CC(C)C)N1C[C@H](CC(C)C)N(CC2CCCCCC2)C1=S (stereo partly specified) | 18.4µM* | 1.0% | -5.8% | x | 15.8 | 16.4µM*
COc1ccc(CCn2c(=N)c(C(=O)N3CCN(C)CC3)cc3c(=O)n4ccccc4nc32)cc1 | u | -0.3% | -2.2% | -1.3% | -53.8* | -24.2%
O=C(CN1CCOCC1)Nc1cccc(S(=O)(=O)N2CCCCCC2)c1 | 0.6% | 6.9% | 12.4% | 11.8% | -0.7 | -15.5%
CCCNC(=O)CCn1c(-c2ccc(C)cc2)cc(C(=O)OCC)c1C | u | 4.6% | 4.0% | -0.7% | -16.4 | u
CCCCN1CCN=C1N(C)C | 14.7% | 9.9% | 5.7% | 14.1% | 15.2 | 0.4%
COc1cc(Cl)c(NS(=O)(=O)c2ccc(-c3ccc(=O)[nH]n3)o2)c(OC)c1 | -2.3% | -1.9% | -0.7% | 28.3% | -9.9 | 25.8%
CCN(C(=O)CSc1nnc(-c2cc3occc3n2C)n1-c1ccccc1C)c1ccccc1 | -22.2% | x | x | x | x | -26.9%
Cc1cccc(NC(NC(=O)Cc2ccccc2)C(Cl)(Cl)Cl)c1 (stereo unspecified) | 18.4µM* | 0.8% | 1.6% | -3.4% | -8.4 | 20.6µM*
CCOc1cc(/C=N/Nc2cccc(C(=O)O)c2)ccc1OC(=O)c1ccccc1 | 6.9% | -16.4% | -18.7% | u | 6.1 | u
CC1CC2=C(NC(=S)NC2c2ccccc2F)/C(=C/c2ccccc2F)C1 (stereo unspecified) | u | -20.0% | -19.3% | -6.9% | -12.1 | u
CC(OC(=O)CC1Sc2ccccc2NC1=O)C(=O)N(C)Cc1ccccc1 (stereo unspecified) | u | -10.0% | -14.2% | x | 38.1 | 20.6µM*
O=C1c2ccccc2C(=O)c2c1ccc(C(=O)N1CCCCC1)c2NCCO | u | 17.1% | 5.0% | 4.8% | -7.3 | u
C1=C[C@H]2CCCN3CC[C@@H]([C@@H]2[C@]32CO2)[C@H]1CCOCc1ccccc1 | u | -26.5% | -12.6% | x | -15.0 | u
CC(C)COc1ccc(CNC(=S)Nc2ccccc2)cc1Cl | u | u | -22.3% | -26.8% | u | 25.9µM*
O=C1C(=Cc2ccco2)CCC1=Cc1ccco1 | 23.1µM* | 2.8% | 0.6% | x | -51.0* | 16.4µM*
CCSC1(SCC)N=C(N)C2(C#N)C(c3ccc(F)cc3)C12C#N (stereo unspecified) | u | u | u | u | -109.3* | 20.6µM*
C=CCc1cccc(/C=N/NC(=O)CNc2ccccc2OC)c1O | u | 18.4µM* | u | u | 253.0 | 20.6µM*
Cn1c(=O)n(C)c2cc(NS(=O)(=O)c3ccc(C(C)(C)C)cc3)ccc21 | 18.4µM* | u | -22.4% | -11.9% | 8.5 | 18.4µM*
Oc1ccc(N2CCN(c3ncnc4sc5c(c34)CCC5)CC2)cc1 | 23.1µM* | u | -23.6% | u | -27.5 | 13µM*
